# Reference: PubChem BioAssay
# A number with no mark means an inactive call. Entries that show only a call come without a potency. For some assays here: Potency and affinity values are given separately. Activity calls are given as the source filed them. Unless noted, the rule behind the calls is not given here.
# Assays:
# [1] = antimalarial activity against Dd2 strain (AID 2302;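 active = growth inhibition above 50% at the single 2 µM test dose, taken to imply half-maximal potency below 2 µM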); conditions: P. falciparum Dd2 in RBCs, LDH growth readout, 72 h; at 2 µM; hits give high values
# [2] = human hepatoma cell viability loss – ATP luminescence, cytotoxicity control for P. falciparum antimalarial project, primary screen (AID 2303;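 active = inhibition above 50%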); conditions: HepG2 viability, 24-48 h, at 10 µM, hits give high values
# [3] = target: L-lactate dehydrogenase (Plasmodium falciparum (isolate CDC / Honduras)) (UniProt Q27743); experiment: PfLDH activity inhibition – cell lysate, 3D7 strain, counter-screen for P. falciparum growth inhibition project (AID 2304); conditions: P. falciparum 3D7 crude extract, LDH APAD/NBT absorbance; at 2 µM; hits give high values
# [4] = inhibition of 3D7 malaria parasite growth – strain 3D7 (AID 2306); conditions: P. falciparum 3D7 erythrocytic growth, LDH absorbance, 72 h; at 2 µM; hits give high values
# [5] = target: Calcium-dependent protein kinase 1 (Plasmodium falciparum (isolate 3D7)) (UniProt P62344); experiment: PfCDPK1 kinase inhibitors, biochemical, TCAMS library (AID 1159585; cut-off not given, nearly all actives have IC50 up to about 0.98 µM;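 note: inhibitors leave more ATP so luminescence rises with inhibition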); conditions: recombinant PfCDPK1, Kinase-Glo ATP depletion luminescence
# [6] = target: Plasmodium falciparum protein kinase 6 (PK6, PF3D7_1337100) (UniProt Q8IDW1); experiment: PfPK6 kinase inhibitors, biochemical, TCAMS library (AID 1159586); conditions: recombinant PfPK6, Kinase-Glo ATP depletion luminescence
# [7] = target: Protein kinase 7 (PK7), Plasmodium falciparum 3D7 (PF3D7_0213400) (UniProt Q7YTF7); experiment: inhibition of Plasmodium PK7 catalytic activity – biochemical, TCAMS antimalarial set, Kinase-Glo luminescence (AID 1159587); conditions: recombinant PfPK7, Kinase-Glo ATP depletion luminescence
# [8] = target: Calcium-dependent protein kinase 4 (Plasmodium falciparum (isolate 3D7)) (UniProt Q8IBS5); experiment: PfCDPK4 kinase inhibitors, biochemical, TCAMS library (AID 1159588; cut-off not given, nearly all actives have IC50 up to about 0.91 µM); conditions: recombinant PfCDPK4, Kinase-Glo ATP depletion luminescence
# Calcium-dependent protein kinase 4 (Plasmodium falciparum (isolate 3D7)), sequence (Q8IBS5 whole entry, looked up): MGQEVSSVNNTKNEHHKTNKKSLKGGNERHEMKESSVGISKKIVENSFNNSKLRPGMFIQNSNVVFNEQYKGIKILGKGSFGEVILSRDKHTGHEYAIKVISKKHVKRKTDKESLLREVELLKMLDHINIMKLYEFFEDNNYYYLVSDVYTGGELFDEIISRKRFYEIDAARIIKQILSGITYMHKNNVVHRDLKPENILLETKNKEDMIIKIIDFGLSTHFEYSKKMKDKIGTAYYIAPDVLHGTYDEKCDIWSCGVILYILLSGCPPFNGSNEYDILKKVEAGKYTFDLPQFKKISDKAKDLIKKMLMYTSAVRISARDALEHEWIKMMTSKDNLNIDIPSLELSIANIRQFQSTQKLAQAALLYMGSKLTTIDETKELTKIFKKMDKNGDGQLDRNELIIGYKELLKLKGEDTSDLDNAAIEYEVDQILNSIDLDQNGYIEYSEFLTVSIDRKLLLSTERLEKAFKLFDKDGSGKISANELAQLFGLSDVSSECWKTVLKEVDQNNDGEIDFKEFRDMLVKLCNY
# Protein kinase 7 (PK7), Plasmodium falciparum 3D7 (PF3D7_0213400), sequence (Q7YTF7 1-343): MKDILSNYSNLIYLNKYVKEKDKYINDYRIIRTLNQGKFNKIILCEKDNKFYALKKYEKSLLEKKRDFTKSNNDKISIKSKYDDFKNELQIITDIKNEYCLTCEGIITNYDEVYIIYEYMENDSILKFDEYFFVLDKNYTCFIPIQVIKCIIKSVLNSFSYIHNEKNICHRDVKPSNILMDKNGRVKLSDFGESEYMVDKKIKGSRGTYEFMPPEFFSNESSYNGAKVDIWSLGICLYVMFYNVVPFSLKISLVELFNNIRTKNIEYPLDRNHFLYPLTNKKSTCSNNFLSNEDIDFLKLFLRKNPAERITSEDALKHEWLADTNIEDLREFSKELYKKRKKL
# Plasmodium falciparum protein kinase 6 (PK6, PF3D7_1337100), sequence (Q8IDW1 1-305): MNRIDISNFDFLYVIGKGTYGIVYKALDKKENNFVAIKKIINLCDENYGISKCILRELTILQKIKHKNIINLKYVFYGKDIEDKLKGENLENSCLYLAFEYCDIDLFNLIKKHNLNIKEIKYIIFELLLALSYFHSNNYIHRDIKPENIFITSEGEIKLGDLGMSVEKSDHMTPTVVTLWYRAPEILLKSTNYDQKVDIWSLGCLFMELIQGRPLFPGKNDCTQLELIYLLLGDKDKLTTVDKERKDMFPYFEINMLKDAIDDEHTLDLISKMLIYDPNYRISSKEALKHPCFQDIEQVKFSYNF
# Calcium-dependent protein kinase 1 (Plasmodium falciparum (isolate 3D7)), sequence (P62344 whole entry, looked up): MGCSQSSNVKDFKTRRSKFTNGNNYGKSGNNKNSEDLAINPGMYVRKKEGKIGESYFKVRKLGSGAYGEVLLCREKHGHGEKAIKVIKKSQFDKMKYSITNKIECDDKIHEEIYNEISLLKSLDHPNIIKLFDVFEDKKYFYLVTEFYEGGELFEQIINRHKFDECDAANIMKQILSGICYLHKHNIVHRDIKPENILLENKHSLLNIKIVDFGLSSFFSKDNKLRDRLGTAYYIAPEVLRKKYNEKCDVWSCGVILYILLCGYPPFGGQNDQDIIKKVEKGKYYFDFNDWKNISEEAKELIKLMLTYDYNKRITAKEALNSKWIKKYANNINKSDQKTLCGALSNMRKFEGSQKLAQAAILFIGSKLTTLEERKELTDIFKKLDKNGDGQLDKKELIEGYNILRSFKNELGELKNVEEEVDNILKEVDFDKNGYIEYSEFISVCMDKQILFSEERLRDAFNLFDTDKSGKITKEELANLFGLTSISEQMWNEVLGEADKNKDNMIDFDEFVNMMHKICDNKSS
# L-lactate dehydrogenase (Plasmodium falciparum (isolate CDC / Honduras)), sequence (Q27743 whole entry, looked up): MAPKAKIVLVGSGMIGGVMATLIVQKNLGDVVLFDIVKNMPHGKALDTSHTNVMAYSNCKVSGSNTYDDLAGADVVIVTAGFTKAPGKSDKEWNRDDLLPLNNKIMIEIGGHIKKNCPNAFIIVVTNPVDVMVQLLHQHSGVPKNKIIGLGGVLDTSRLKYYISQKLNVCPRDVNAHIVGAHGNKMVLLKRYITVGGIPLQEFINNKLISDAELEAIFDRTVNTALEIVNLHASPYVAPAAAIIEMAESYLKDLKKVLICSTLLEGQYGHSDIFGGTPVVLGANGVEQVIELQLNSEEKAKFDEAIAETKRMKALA
Structure (SMILES),growth inhibition [1],inhibition [2],inhibition [3] [%],growth inhibition [4],outcome [5],outcome [6],outcome [7],outcome [8]
COc1cc(SC)c(Br)cc1-c1nc2ccncc2[nH]1,9%,5%,-1,91% (active),inactive,inactive,inactive,inactive
O=C(/C=C/c1ccc(Cl)cc1)NCCCCCN1CCCC(C(=O)Nc2ccc(F)c(Cl)c2)C1 (stereo not given),6%,27%,7,94% (active),inactive,inactive,inactive,inactive
O=C(/C=C/c1ccc(Cl)c(Cl)c1)N1CCC(CCN2CCc3[nH]c4ccccc4c3C2)CC1,-1%,22%,-3,96% (active),inactive,inactive,inactive,inactive
COc1ccc2ccccc2c1C=NNc1ccnc2ccc(F)cc12,10%,11%,-2,87% (active),inactive,inactive,inactive,inactive
COc1ccc(Nc2nccc(-c3c(-c4cccc(NC(=O)c5c(F)cccc5F)c4)nn4ccccc34)n2)cc1Cl,71% (active),61% (active),-1,95% (active),inactive,inactive,inactive,inactive
COc1cc(Br)c(S(=O)(=O)n2cc(CN3CCC(N)CC3)c3cc(Cl)ccc32)cc1OC,32%,27%,-4,99% (active),inactive,inactive,inactive,inactive
CO/C(=C\C=C\c1cc2cc(Cl)c(Cl)cc2[nH]1)C(=O)NCCCN1CC(C)N(C)CC1C (stereo not given),73% (active),38%,-2,92% (active),inactive,inactive,inactive,inactive
CCCCOc1c(CCNCCCCNCCc2cc(F)c3ccccc3c2OCCCC)cc(F)c2ccccc12,78% (active),97% (active),-3,96% (active),inactive,inactive,inactive,inactive
O=C(C=Cc1ccc(Cl)c(Cl)c1)NCCCCCN1CCCC(CCCNC(=O)[C@@H]2C[C@H]2c2ccccc2)C1 (stereo not given in full),5%,48%,-1,85% (active),inactive,inactive,inactive,inactive
CCN(CC)CCN(Cc1ccc(-c2ccc(C(F)(F)F)cc2)cc1)C(=O)Cn1c(CCc2cccc(F)c2F)c(C)c(=O)c2ccccc21,52% (active),61% (active),3,87% (active),inactive,inactive,inactive,inactive
CC(C)C[C@H](NC(=O)c1cc2ccccc2s1)C(=O)N[C@H]1CCN(Cc2ccc(OC3CCN(C)C3)c(Cl)c2)C1 (stereo not given in full),65% (active),68% (active),2,97% (active),inactive,inactive,inactive,inactive
COc1ccccc1Cn1ccnc1SCC(=O)Nc1cccc(C(F)(F)F)c1,73% (active),-6%,-2,86% (active),inactive,inactive,inactive,inactive
Nc1cccc(CNCc2cccc(-c3ccc(-c4nc5ccc(C(F)(F)F)cc5[nH]4)cc3)c2)c1,98% (active),6%,1,101% (active),inactive,inactive,inactive,inactive
COc1ccc(CN(C)CCCCc2ccc(NC(=O)COc3cccc4sc5ccccc5c(=O)c34)cc2)cc1OC,84% (active),26%,-1,100% (active),inactive,inactive,inactive,inactive
CCc1cc2c3c(N)nc(N)nc3ccc2n1CC,-2%,62% (active),-1,93% (active),inactive,inactive,inactive,inactive
Nc1c2c(nc3ccc(C(=O)Nc4ccc(Br)cc4)cc13)CCCC2,99% (active),40%,1,102% (active),inactive,inactive,inactive,inactive
N#Cc1ccc(CN2CCC(Oc3ccc(NC(=O)c4cccs4)cc3Cl)CC2)cc1,96% (active),26%,-1,95% (active),inactive,inactive,inactive,inactive
CN(C)Cc1cccc(-c2ccc(Nc3nccc(NCC(O)c4ccccc4)n3)cc2)c1 (stereo not given),77% (active),75% (active),1,100% (active),inactive,inactive,inactive,inactive
COc1ccc(Nc2nc(NCc3cccc(NS(C)(=O)=O)c3)cc(-c3ccc(OC)cc3)n2)cc1,5%,-7%,5,84% (active),inactive,inactive,inactive,inactive
COc1ccccc1C(=O)C1CCCN(C(=O)c2ccccc2C(F)(F)F)C1 (stereo not given),84% (active),-9%,-4,91% (active),inactive,inactive,inactive,inactive

Structure (SMILES),growth inhibition [1],inhibition [2],inhibition [3] [%],growth inhibition [4],outcome [5],outcome [6],outcome [7],outcome [8]
O=c1cc(NCCCNCc2ccc(Cl)c(Cl)c2)[nH]c2ccc(Cl)cc12,54% (active),11%,1,101% (active),inactive,inactive,inactive,inactive
CC(=O)Nc1ccc(NC(=O)c2cc(-c3cc(Cl)ccc3O)n[nH]2)cc1,100% (active),1%,-2,100% (active),inactive,inactive,inactive,inactive
CCc1c(CCNCCc2cccc(CCNCCc3ccc(OC)c(OC)c3CC)c2)ccc(OC)c1OC,67% (active),100% (active),-6,81% (active),inactive,inactive,inactive,inactive
CCC(CC)n1c(COC)cc2c3c(N)nc(N)nc3ccc21,0%,71% (active),-4,95% (active),inactive,inactive,inactive,inactive
CCN(CC)C(=NCCCCCCN=C(NC(N)=NCc1ccc(Cl)cc1Cl)N(CC)CC)NC(N)=NCc1ccc(Cl)cc1Cl,99% (active),16%,-3,102% (active),inactive,inactive,inactive,inactive
COc1cc(NC(=O)c2c(-c3c(Cl)cccc3Cl)noc2C)c(OC)cc1Cl,67% (active),4%,0,85% (active),inactive,inactive,inactive,inactive
Cc1cc(N2CCN(CC3CCN(C)CC3)CC2)nc(Nc2ccc(Br)cc2)n1,100% (active),31%,5,100% (active),inactive,inactive,inactive,inactive
COc1ccc(CNC2CCN(C)CC2)cc1-c1cccc(S(=O)(=O)NCc2ccccc2)c1,7%,43%,-1,101% (active),inactive,inactive,inactive,inactive
Cc1cc(N(C)C)nc(Nc2ccc(NC(=O)COc3ccccc3)cc2)n1,67% (active),15%,3,101% (active),inactive,inactive,inactive,inactive
Cc1[nH]c(C)c(-c2ccc(-c3ccc(C#N)cc3)nc2)c(=O)c1Br,87% (active),5%,7,97% (active),inactive,inactive,inactive,inactive
O=C(Nc1cccc(-c2ccc(CN3CCC(O)CC3)cc2)c1)c1ccc(Cl)cc1,8%,46%,4,95% (active),inactive,inactive,inactive,inactive
O=C(Nc1ccsc1)Nc1cccc(-c2cccc(-c3nc4ccc(C(F)(F)F)cc4[nH]3)c2)c1,101% (active),76% (active),-7,102% (active),inactive,inactive,inactive,inactive
CN(C(=O)NCCc1ccccc1)C1CCN(CCCCCNC(=O)/C=C/c2ccc(Cl)c(Cl)c2)CC1,11%,43%,-7,93% (active),inactive,inactive,inactive,inactive
CCCN(Cc1nnc(-c2cccs2)o1)C(=O)CSc1nnnn1-c1ccc(C)c(C)c1,80% (active),-7%,0,96% (active),inactive,inactive,inactive,inactive
COc1ccc2nc(-c3ccc(C(=O)NCCCN4CCN(c5cc(Cl)ccc5OC)CC4)cc3OC)[nH]c2c1,24%,-5%,1,101% (active),inactive,inactive,inactive,inactive
Cc1cc(N[C@@H](Cc2ccccc2)C(=O)NCc2cccc(F)c2)nc(NCCc2ccccc2)n1,73% (active),7%,0,101% (active),inactive,inactive,inactive,inactive
O=[N+]([O-])c1cccc(CNC2CCN(Cc3ccc4ccccc4c3)CC2)c1,22%,12%,-3,100% (active),inactive,inactive,inactive,inactive
O=C(NCCN1CCCC1)c1cccc(-c2ccc(-c3nc4ccccc4[nH]3)s2)c1,13%,27%,4,96% (active),inactive,inactive,inactive,inactive
OC(CNCCCCCCNCC(O)c1ccc(Cl)c(Cl)c1)c1ccc(Cl)c(Cl)c1 (stereo not given),17%,99% (active),-5,90% (active),inactive,inactive,inactive,inactive
O=[N+]([O-])c1ccc(-n2nc(Cc3ccccc3)n(Cc3cccc(F)c3)c2=S)c(C(F)(F)F)c1,100% (active),4%,-3,101% (active),inactive,inactive,inactive,inactive
